We go through 7 compounds from PubChem BioAssay (NCI).

Compounds without any hit were thinned out: in the full panel of roughly 83,000, 20% have a hit.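 In brief: 96-well plates, 48 h treatment, single concentration, percent growth endpoint.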 Unmarked numbers belong to inactive results. Active and inactive are the calls of the source. Rule for the calls: active = growth percent below 10; inactive = the rest.

Some test systems named below: SK-MEL-2 melanoma; EKVX NSCLC; SN12C renal; UO-31 renal; TK-10 renal; ACHN renal; CAKI-1 renal; A498 renal; CCRF-CEM leukemia; MOLT-4 leukemia; RPMI-8226 leukemia; OVCAR-8 ovarian; OVCAR-5 ovarian; OVCAR-4 ovarian; SK-OV-3 ovarian; IGROV1 ovarian; OVCAR-3 ovarian; HS 578T breast; NCI/ADR-RES ovarian.
Common to all, as to assay: NCI-60 one-dose screen, 48 h (100 = growth as untreated, 0 = no growth, -100 = all killed)
Holding throughout (settings): 10 µM unless noted

In the case of `O=C(c1ccccc1)c1c(/C=C/c2ccccc2)nc2ccccc2c1/C=C/c1ccc(Br)cc1`, the growth in the test on SK-MEL-2 melanoma is 110%; in the test with EKVX NSCLC, 102%; in the test on SN12C renal it was 92.7%; in the test with UO-31 renal, 68.2%; in the test with TK-10 renal, 107%; in the test on ACHN renal, 97%. For the same compound, the growth in the test with CAKI-1 renal is 80.9%; in the test on A498 renal it was 79.9%; with CCRF-CEM leukemia, 97%; with MOLT-4 leukemia, 94.6%; in the test on RPMI-8226 leukemia it was 104%; in the test on OVCAR-8 ovarian, 102%. Also, the growth with OVCAR-5 ovarian was 103%; in the test on OVCAR-4 ovarian, 88%; in the test on SK-OV-3 ovarian it was 96.3%; with IGROV1 ovarian it was 103%; in the test with OVCAR-3 ovarian, 89.4%; in the test with HS 578T breast, 91.3%. Moreover, in the test on NCI/ADR-RES ovarian, the growth is 102%.

For the compound `COc1ccc(/C=N\NC(=O)c2cc(-c3ccc(Br)cc3)n(-c3ccc(S(N)(=O)=O)cc3)n2)cc1`, the growth is 54.3% in the test on SK-MEL-2 melanoma; 61.2% with EKVX NSCLC; 63% in the test on SN12C renal; 50.1% in the test with UO-31 renal; 29.1% in the test on TK-10 renal; 44.3% in the test on ACHN renal. Further, the growth in the test on CAKI-1 renal was 26.3%; in the test on A498 renal, -6.38% (active); with CCRF-CEM leukemia it was 55.6%; in the test on MOLT-4 leukemia it was 62.3%; with RPMI-8226 leukemia, 61.1%; in the test with OVCAR-8 ovarian it was 72%. Further, the growth in the test on OVCAR-5 ovarian is 82.5%; with OVCAR-4 ovarian it was 57.6%; with SK-OV-3 ovarian it was 74.1%; in the test on IGROV1 ovarian, 46.2%; with OVCAR-3 ovarian, 21.2%; with HS 578T breast it was 22.4%. The growth in the test on NCI/ADR-RES ovarian was 31.4%.

Regarding `Cn1c(=O)c2c(nc(Cl)n2CCl)n(C)c1=O`, the growth with SK-MEL-2 melanoma is 89.9%; with EKVX NSCLC it was 112%; in the test on SN12C renal, 106%; in the test with UO-31 renal, 93.4%; in the test with TK-10 renal, 95.6%; in the test with ACHN renal, 104%. Moreover, the growth in the test with CAKI-1 renal is 98.5%; with A498 renal, 118%; in the test on CCRF-CEM leukemia, 84.9%; in the test on MOLT-4 leukemia, 99.7%; with RPMI-8226 leukemia, 92.3%; with OVCAR-8 ovarian, 83%. For the same compound, the growth in the test with OVCAR-5 ovarian was 103%; with OVCAR-4 ovarian, 83.2%; with SK-OV-3 ovarian it was 115%; with IGROV1 ovarian, 53.8%; in the test with OVCAR-3 ovarian it was 116%; in the test on HS 578T breast it was 83.8%. The growth in the test with NCI/ADR-RES ovarian is 101%.

For the compound `CCOc1ccccc1-n1c(CN2CCN(C(=O)COc3ccc(CNCCCCCCN4C5CCCC4CC(OC(=O)Nc4cc(C)ccc4OC)C5)cc3)CC2)nc2ccccc2c1=O` (stereo not drawn), the growth in the test on SK-MEL-2 melanoma is -90.9% (active); in the test on EKVX NSCLC it was -92.1% (active); with SN12C renal it was -91% (active); with UO-31 renal it was -98.5% (active); in the test with TK-10 renal, -86.3% (active); in the test on ACHN renal, -100% (active). Also, the growth in the test on CAKI-1 renal was -100% (active); with A498 renal it was -93.4% (active); in the test on CCRF-CEM leukemia, -64.9% (active); in the test on MOLT-4 leukemia, -68% (active); in the test on RPMI-8226 leukemia it was -56.8% (active); in the test with OVCAR-8 ovarian, -88.4% (active). Besides, the growth in the test with OVCAR-5 ovarian is -91.5% (active); in the test on OVCAR-4 ovarian it was -84.7% (active); in the test with SK-OV-3 ovarian it was -98.7% (active); in the test on IGROV1 ovarian, -77.4% (active); with OVCAR-3 ovarian, -91.6% (active); in the test on HS 578T breast, -42.2% (active). The growth in the test on NCI/ADR-RES ovarian is 67%.

Turning to `COc1cc(CCC[P+](c2ccccc2)(c2ccccc2)c2ccccc2)cc2c1OCO2`, the growth with SK-MEL-2 melanoma is 6.71% (active); with EKVX NSCLC it was 28.3%; with SN12C renal, 35.9%; in the test with UO-31 renal, 88.2%; with TK-10 renal, 19.5%; with ACHN renal it was 91.8%. Besides, the growth in the test on CAKI-1 renal was 86%; with A498 renal, 45.9%; in the test with CCRF-CEM leukemia it was 41.3%; in the test on MOLT-4 leukemia it was 53.5%; in the test on RPMI-8226 leukemia, 9.71% (active); in the test on OVCAR-8 ovarian, 29.5%. Moreover, the growth was 59.1% with OVCAR-5 ovarian; 12.4% in the test with OVCAR-4 ovarian; 82.4% in the test with SK-OV-3 ovarian; 28.8% in the test on IGROV1 ovarian; 19.7% in the test with OVCAR-3 ovarian; 45.5% with HS 578T breast. In the test on NCI/ADR-RES ovarian, the growth is 101%.

On to `COc1ccc(C(=O)Nn2c(NCC(=O)N3c4ccccc4Sc4ccccc43)nnc2-c2ccc(O)cc2)cc1`, for which the growth in the test on SK-MEL-2 melanoma is 108%; in the test with EKVX NSCLC, 108%; in the test with SN12C renal, 94.7%; with UO-31 renal, 98.1%; in the test on TK-10 renal, 109%; in the test with ACHN renal, 103%. Further, the growth is 107% with CAKI-1 renal; 90.2% in the test on A498 renal; 110% in the test on CCRF-CEM leukemia; 110% in the test on MOLT-4 leukemia; 105% in the test with RPMI-8226 leukemia; 101% with OVCAR-8 ovarian. Further, the growth in the test on OVCAR-5 ovarian was 89.3%; in the test with OVCAR-4 ovarian it was 120%; with SK-OV-3 ovarian it was 105%; with IGROV1 ovarian, 110%; in the test with OVCAR-3 ovarian, 121%; in the test with HS 578T breast, 106%. Further, the growth in the test on NCI/ADR-RES ovarian is 97.8%.

As for `COc1ccc(/C=C/c2c(C(=O)/C=C/c3ccc(F)cc3)c(C)nc3ccccc23)cc1`, the growth in the test on SK-MEL-2 melanoma is 81.3%; in the test with EKVX NSCLC, 63.1%; in the test with SN12C renal it was 45.2%; in the test with UO-31 renal it was 45.6%; in the test with TK-10 renal, 110%; with ACHN renal it was 49.2%. The growth is 54.6% in the test with CAKI-1 renal; 77.2% in the test with A498 renal; 9.18% (active) in the test with CCRF-CEM leukemia; 5.98% (active) in the test on MOLT-4 leukemia; -8.58% (active) in the test on RPMI-8226 leukemia; 41.3% with OVCAR-8 ovarian. The growth is 50.9% with OVCAR-5 ovarian; 56% in the test with OVCAR-4 ovarian; 75.9% in the test with SK-OV-3 ovarian; 38.8% in the test on IGROV1 ovarian; 37.5% in the test on OVCAR-3 ovarian; 70.5% in the test on HS 578T breast. Also, the growth in the test with NCI/ADR-RES ovarian is 33.1%.
